Most compounds without a hit are left out; they make up all but 1.8% or so of the library.
IL1B cytotox: HUVEC cytotoxicity counter-screen, IL-1B stimulated; HUVEC cell count loss, Hoechst imaging; cell count reduction, % at 2 µM; 94,000 tested, 0.41% active; AID 845;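 active = cell count reduction more than 3 SD above the screen-wide mean, cut at about 70% in these data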;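 also: normalized per plate to untreated control cells as the no-loss baseline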
NFkB transloc pot: enhances IL-1B driven NFkB nuclear translocation. HUVEC IL-1B NFkB p65 nuclear translocation imaging. activation, % at 2 µM. 94,000 tested, 0.3% active;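 active = activation above 40%, about the mean plus 3 SD, also judged a hit on visual image review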;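 also: percent activation is computed from the nuclear over cytoplasmic p65 intensity ratio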
HUVEC tox TNFa: HUVEC cytotoxicity counter-screen, TNF alpha stimulated. HUVEC TNFalpha-stimulated, Hoechst cell count, imaging. cell count reduction, % at 2 µM. 93,000 tested, 0.17% active;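 active = cell count reduction exceeding the screen mean by over 5 SD, scaled to untreated wells per plate, cut at about 78% in these data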;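 also: cells counted after 24 h of TNF alpha exposure following the 1 h pretreatment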
E-sel TNF inh: TNF alpha driven E-selectin expression inhibition; HUVEC TNFa-induced E-selectin immunofluorescence, high content; inhibition, % at 2 µM; 120,000 tested, 0.71% active;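 active = inhibition above the batch mean plus 3 SD, and confirmed as a hit on visual image review, cut at about 43% in these data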;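 also: 0% = TNF-stimulated DMSO wells and 100% = unstimulated control wells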
IL1B NFkB inh: blocks IL-1B driven NFkB nuclear translocation in HUVEC cells | 94,000 tested, 0.43% active | inhibition, % at 2 µM | HUVEC IL-1B NFkB p65 nuclear translocation imaging;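 active = inhibition above about 30% together with a positive call from visual inspection of the well image, limit read from the data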;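 also: nuclear over cytoplasmic p65 intensity ratio measured by imaging; 0% = IL-1B stimulated DMSO wells and 100% = unstimulated DMSO wells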
VCAM1 TNFa inh: reduces TNF alpha induced VCAM1 expression in HUVEC; HUVEC TNFa-induced VCAM-1 immunofluorescence, high-content imaging; inhibition, % at 2 µM; 95,000 tested, 0.48% active; AID 802;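 active = inhibition above the batch mean plus 3 SD, with images confirmed as a hit by eye, cut at about 37% in these data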;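 also: 0% = TNF-stimulated DMSO wells and 100% = unstimulated control wells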
* marks the source's active call; other numbers are inactive results; · = no result shown; ! = a repeat was not active.

SMILES | IL1B cytotox | NFkB transloc pot | HUVEC tox TNFa | E-sel TNF inh | IL1B NFkB inh | VCAM1 TNFa inh
C=CCOc1ccc(CNC(C)(C)CO)cc1OCC | -7.6 | 15.7 | -2.3 | -19.7 | -15.7 | 11.2
CCCNc1nc2c(c(=O)n(C)c(=O)n2C)n1CCc1ccccc1 | -31.4 | -99.9 | -25.2 | 22.9 | 99.9* | 18.7
CCOC(=O)c1cnc(-n2nc(C)cc2C)nc1N(C)C | 8.4 | 4.3 | -5.9 | · | -4.3 | 5.9
COc1cccc(CNCCNC(=O)c2ccco2)c1OC | -26.0 | 41.6* | 1.2 | 8.7 | -41.6 | -10.1
COc1ccc(S(=O)(=O)N2CCCC(C(=O)NC3CCCCC3)C2)cc1 (centres undefined) | 2.5 | 1.6 | · | -22.3 | -1.6 | ·
CCOC(=O)CC(=O)CSc1nc2c(sc(=S)n2-c2ccccc2)c(=O)[nH]1 | -11.8 | -4.6 | -18.5 | · | 4.6 | -45.2
CN(C)c1ccc(NC(=O)COC(=O)Cn2nnc3ccccc32)cc1 | · | · | · | 88.9* | · | ·
Cc1c(C(=O)NCc2ccco2)oc2ccc(S(=O)(=O)N3CCC4(CC3)OCCO4)cc12 | -2.0 | -31.8 | 3.9 | 13.2 | 31.8* | 1.6
Cc1cccc(NC(=O)Nc2cccc(C#N)c2)n1 | · | · | · | 11.4 | · | ·
Cc1cccc(NC(=O)CSc2nc3ccccc3c3nc(CCc4c(C)n[nH]c4C)nn23)c1 | -21.6 | 10.0 | -0.8 | 0.5 | -10.0 | 1.9
CCCOc1ccc(C(=O)C(CN2CCOCC2)c2ccccc2)cc1 (centres undefined) | -3.4 | 2.3 | -13.3 | 17.6 | -2.3 | 50.0*
O=C(Nc1cccn2ncnc12)c1ccc(Cl)cc1 | 13.1 | -7.2 | 11.8 | 43.1* | 7.2 | 13.8
CCOc1ccc(C(=O)C(c2ccccc2)N2CCOCC2)cc1 (centres undefined) | 13.7 | 1.6 | 65.5 | · | -1.6 | 75.9*
CCOC(=O)c1c(C)n(C)c2ccc(OC)c(NC(=O)CN3CCN(C4CCCCC4)CC3)c12 | 86.6* | -24.8 | -18.7 | 8.2 | 24.8 | -14.5
COCCNC(=O)c1ccc(N(C)S(=O)(=O)c2ccc(OC)c(OC)c2)cc1 | · | · | -9.6 | 99.9* | · | -39.3
Cc1occc1C(=O)NC1CCCc2ccccc21 (centres undefined) | 79.5* | -6.6 | -7.8 | -12.6 | 6.6 | 17.5
COc1cccc(C(=O)Nc2cccc(OC(C)=O)c2)c1 | -69.9 | 27.2 | -7.8 | -5.9 | -27.2 | -3.1
CC(=O)c1sc(NC(=O)c2ccc(F)c(F)c2)nc1C | -10.3 | -32.0 | -20.8 | -18.5 | 32.0* | -10.0
COc1ccc(CC2(C)OC(c3ccccc3)=NN2C(C)=O)cc1 (centres undefined) | · | · | · | -27.4 | · | ·
COc1ccc(S(=O)(=O)N2CCCC2C(=O)Nc2ccc(C)cc2)cc1 (centres undefined) | 24.3 | 3.2 | 5.5 | -8.9 | -3.2 | 96.7*
COc1ccc(-n2cnc3sc(-c4ccccc4)cc3c2=O)cc1 | -37.3 | 1.9 | -9.0 | -42.6 | -1.9 | 7.8
CCC1C(=O)Nc2nc(-c3ccccc3)c(-c3ccccc3)n2N=C1C (centres undefined) | 13.2 | 119.9* | 3.5 | 6.2 | -119.9 | 5.8
COCc1[nH]nc2c1C(c1c(F)cccc1Cl)C(C#N)=C(N)O2 (centres undefined) | 18.3 | -11.3 | 3.1 | -4.1 | 11.3 | 1.4
CCOc1ccc(OCC)c(NC(=O)c2ccc(CNc3c(N4CCOCC4)c(=O)c3=O)cc2)c1 | -2.7 | 69.8* | -3.1 | -18.7 | -69.8 | -9.2
CCN(CC)S(=O)(=O)c1ccc(-c2nnc(SCC(=O)Nc3ccc4c(c3)OCO4)o2)cc1 | -17.4 | 4.8 | -50.7 | · | -4.8 | -57.4
SMILES | IL1B cytotox | NFkB transloc pot | HUVEC tox TNFa | E-sel TNF inh | IL1B NFkB inh | VCAM1 TNFa inh
CCN1CCN(C(=O)Nc2ccccc2OC)CC1 | 92.1* | -4.5 | 1.2 | 6.9 | 4.5 | -4.4
CC1CN(C(=O)/C(C#N)=C2\N=C(NC(=O)c3ccccc3Cl)c3ccccc32)CC(C)O1 (centres undefined) | · | · | · | 92.7* | · | ·
CC(/C=N/NC(=O)c1cc(-c2ccncc2)nc2ccccc12)=C\c1ccco1 | 39.7 | -29.7 | 65.0 | 41.2 | 29.7 | 87.1*
N#Cc1ccc(CNc2cnccn2)cc1 | 93.7* | 0.8 | -25.4 | -13.2 | -0.8 | 6.6
O=C(C1CCN(S(=O)(=O)c2ccccc2F)CC1)N1CCc2ccccc2C1 | · | · | · | 18.9 | · | ·
COc1ccc(C(=O)C(CN2CCOCC2)c2ccccc2)cc1F (centres undefined) | -5.4 | -11.2 | · | 62.4* | 11.2 | ·
Cc1ccc(-n2cnnn2)c(S(=O)(=O)N2CCOCC2)c1 | -67.3 | -35.2 | -0.8 | -31.5 | 35.2* | -9.6
O=C1CSC(c2ccc(F)cc2)N1c1nnc(C23CC4CC(CC(C4)C2)C3)s1 (centres undefined) | -4.7 | -8.4 | -33.9 | 10.4 | 8.4 | -4.3
CCOC(=O)N1CCN(C(=O)COc2cccc3c2CCN(Cc2ccccc2C)C3=O)CC1 | · | · | · | 21.3 | · | ·
CCN(CC)S(=O)(=O)c1ccc(NC(=O)CSc2nnc(-c3ccc(F)cc3)o2)cc1 | 15.5 | -3.2 | 0.0 | 61.2* | 3.2 | -10.7
Cc1cc(Br)ccc1OCC(=O)N1CCCCCC1 | 1.4 | -3.5 | 4.6 | -17.2 | 3.5 | -21.1
CC1CC(C)(C)N2C(=O)C3(Nc4ccccc4S3)c3cccc1c32 (centres undefined) | 14.2 | -4.0 | 26.3 | 2.8 | 4.0 | 11.6
O=C(C1CCN(S(=O)(=O)N2CCOCC2)CC1)N1CCN(Cc2ccc3c(c2)OCO3)CC1 | -59.1 | -1.7 | -7.5 | 15.4 | 1.7 | 2.5
O=C(Nc1ccc(Cl)cc1)C1C2CCC3C(CCC21)C3(Cl)Cl (centres undefined) | 9.4 | -13.4 | -0.4 | -55.2 | 13.4 | -11.2
Cc1ccc(CN2C(=O)C3CCCN3c3ccc(S(=O)(=O)N4CCOCC4)cc32)cc1 (centres undefined) | -8.6 | 27.0 | -2.8 | · | -27.0 | 3.7
Cc1cc(N2CCOCC2)nc(N)n1 | · | · | · | -44.6 | · | ·
Cc1ccc(NC(=O)COC(=O)c2cccc3c(=O)c(C)c(-c4ccccc4)oc23)cc1 | · | · | · | -29.2 | · | ·
Cc1ccc(NC2OC(C(O)CO)C(O)C2O)cc1[N+](=O)[O-] (centres undefined) | 22.7 | 18.7 | 26.7 | 64.4* | -18.7 | -11.5
CCOC(=S)N/C(=N\S(=O)(=O)c1ccc(C)cc1)c1ccccc1 | -40.7 | -2.3 | -1.8 | -30.1 | 2.3 | 1.5
O=C(C1CCCN(S(=O)(=O)c2ccc(Br)s2)C1)N1CCCCCC1 (centres undefined) | -2.9 | -32.8 | -4.0 | -1.0 | 32.8* | 14.4
O=C1c2ccccc2-c2ncnc3cccc1c23 | -30.2 | 11.5 | 2.6 | 64.7* | -11.5 | 5.6
CCOc1ccc(NC(=O)CSc2nc(C)c3c(c2C#N)CCCC3)cc1 | -21.6 | 9.9 | -0.8 | -18.9 | -9.9 | 2.7
CCOc1ccc(C(=O)OCCN(C)C)cc1 | -1.4 | 58.3* | 1.8 | 3.4 | -58.3 | -4.7
CC(=O)Nc1ccccc1-c1nc2ccc(C(=O)N3CCN(c4ccccc4)CC3)cc2[nH]c1=O | -49.1 | -37.6 | -6.3 | · | 37.6* | 8.7
CC1=Nc2ccccc2/C1=C/c1c(N)n2c(S(=O)(=O)CC(C)C)nsc2nc1=O | · | · | · | 95.9* | · | ·
O=C(NCCOC(=O)C1COc2ccccc2O1)c1cccnc1 (centres undefined) | 22.5 | 7.0 | 16.6 | 29.6 | -7.0 | -25.3
COc1ccc(NC(=O)C2CCN(S(C)(=O)=O)CC2)cc1 | -129.8 | -42.5 | -39.1 | 12.0 | 42.5* | 3.8
C=CCN(C(=O)CCC(=O)O)C1CC(=O)N(c2ccc(OCCC)cc2)C1=O (centres undefined) | · | · | · | 92.4* | · | ·
